The term Inhibition denotes the drop in the measured response relative to a control, in per cent.

Drawing on ChEMBL document CHEMBL4296182, “CO-ADD screening of NIH NCI Diversity Set V”, this text covers Inhibition for 25 compounds.

One assay concerns Staphylococcus aureus. Nature of the assay: Antibacterial activity against Staphylococcus aureus MRSA ATCC 43300 (CO-ADD:GP_020); MIC in CAMBH media using NBS plates, by Resazurin F(560/590). The assay is classed as functional. The conditions noted are these: Concentration 20 uM, ASSAY_TEST Inhibition of Bacterial Growth, detection method Resazurin, Fluorescence (ex560/em590), MEDIA CAMHB, plate type 384well, CORNING #3640, time 18 hr. (In general: The colour change of resazurin is a common sign of viable cells or microbes.)

Another assay relates to Acinetobacter baumannii. Nature of the assay: Antibacterial activity against Acinetobacter baumannii ATCC 19606 (CO-ADD:GN_034); MIC in CAMBH media using NBS plates, by Resazurin F(560/590). The format is functional. Conditions: Concentration 20 uM, ASSAY_TEST Inhibition of Bacterial Growth, detection method Resazurin, Fluorescence (ex560/em590), MEDIA CAMHB, plate type 384well, CORNING #3640, time 18 hr.

The next assay concerns Escherichia coli. Nature of the assay: Antibacterial activity against Escherichia coli ATCC 25922 (CO-ADD:GN_001); MIC in CAMBH media using NBS plates, by Resazurin F(560/590). The format is functional. Conditions: Concentration 20 uM, ASSAY_TEST Inhibition of Bacterial Growth, detection method Resazurin, Fluorescence (ex560/em590), MEDIA CAMHB, plate type 384well, CORNING #3640, time 18 hr.

The next assay deals with Klebsiella pneumoniae. Conditions: Concentration 20 uM; ASSAY_TEST Inhibition of Bacterial Growth; detection method Absorption (OD600); MEDIA CAMHB; plate type 384well; NBS; CORNING #3640; time 18 hr.
Another assay concerns Candida albicans. Conditions: 20 µM.
The next assay concerns Cryptococcus neoformans. The conditions noted are these: Concentration 20 uM; ASSAY_TEST Inhibition of Fungal Growth; detection method Resazurin; Absorption (OD600-OD570); plate type 384well; NBS; CORNING #3640.

For part of these data: Potency and affinity values are given separately.

As to `COC(=O)c1cc2c(n1S(=O)(=O)c1ccc(C)cc1)C(=O)C(=O)c1[nH]cc(C(=O)OCc3ccccc3)c1-2`, the Inhibition in the assay with Staphylococcus aureus is 12.8%; with Acinetobacter baumannii it was -9.93%; in the assay with Escherichia coli, 4.92%; with Klebsiella pneumoniae, 10.02%; in the assay on Candida albicans, -2.87%; in the assay on Cryptococcus neoformans, -5.89%.
On to `O=C(NC1(N2CCOCC2)CC1)c1ccc(Cl)cc1`, for which the Inhibition with Staphylococcus aureus was 6.77%; in the assay with Acinetobacter baumannii it was -6.57%; in the assay with Escherichia coli, -5.43%; in the assay on Klebsiella pneumoniae it was 3.34%; in the assay with Candida albicans it was 2.83%; in the assay on Cryptococcus neoformans it was -0.42%.
Regarding `Nc1cnc(Nc2ccc(Br)cc2)nc1N.O=S(=O)(O)O`, the Inhibition with Staphylococcus aureus was 3.44%; in the assay on Acinetobacter baumannii, 7.82%; in the assay with Escherichia coli, -16.03%; with Klebsiella pneumoniae, 6.45%; in the assay on Candida albicans, 3.46%; with Cryptococcus neoformans, 6.23%.
With `O=C(O)c1ccccc1-c1ccccc1C(=O)Nc1ccc2oc(=O)c3ccccc3c2c1`, the Inhibition in the assay on Staphylococcus aureus is 4.75%; with Acinetobacter baumannii, -2.77%; with Escherichia coli, -0.87%; in the assay with Klebsiella pneumoniae it was 11.43%; in the assay on Candida albicans, 17.8%; in the assay on Cryptococcus neoformans it was -3.99%.
With `Clc1nnc2c3ccccc3ccn12`, the Inhibition in the assay on Staphylococcus aureus was -3.22%; with Acinetobacter baumannii, 2.03%; in the assay on Escherichia coli it was 3.3%; with Klebsiella pneumoniae, 8.71%; in the assay on Candida albicans it was 1.01%; in the assay on Cryptococcus neoformans, -9.43%.
With `CCOC(=O)C(=O)C1C(=O)Nc2ccccc21` (stereo not given), the Inhibition is 11.5% in the assay with Staphylococcus aureus; 4.6% with Acinetobacter baumannii; -3.33% in the assay with Escherichia coli; 15.66% with Klebsiella pneumoniae; 13.9% in the assay with Candida albicans; -6.08% with Cryptococcus neoformans.
`Oc1ccc(N/C(S)=N/c2ccccc2)cc1`: the Inhibition in the assay on Staphylococcus aureus is -2.99%; in the assay on Acinetobacter baumannii, 11.99%; in the assay on Escherichia coli, -4.05%; in the assay on Klebsiella pneumoniae, 4.37%; with Candida albicans, 4.77%; with Cryptococcus neoformans, 2.65%.
Regarding `c1ccc(NCCSc2nc3ccccc3s2)cc1`, the Inhibition is 32.95% with Staphylococcus aureus; -17.22% in the assay with Acinetobacter baumannii; 10.16% in the assay on Escherichia coli; 12.47% with Klebsiella pneumoniae; 3.32% in the assay on Candida albicans; 13.76% in the assay with Cryptococcus neoformans.
`COc1ccc(C2OC3=Nc4cc(C)c(C)cc4NC3=C2O)cc1` (stereo not given): the Inhibition with Staphylococcus aureus was 19.36%; in the assay on Acinetobacter baumannii, 6.66%; with Escherichia coli it was 1.83%; in the assay on Klebsiella pneumoniae, 7.32%; in the assay on Candida albicans, 1.04%; in the assay on Cryptococcus neoformans it was -7.87%.
Regarding `CCOc1ccc(Nc2c3ccccc3nc3ccccc23)cc1`, the Inhibition is -9% in the assay with Staphylococcus aureus; -1.21% with Acinetobacter baumannii; -17.49% with Escherichia coli; 0.35% with Klebsiella pneumoniae; -0.79% in the assay on Candida albicans; -2.93% in the assay on Cryptococcus neoformans.
`CC(=O)Oc1c(C)c(OC(C)=O)c2c(c1C(C)=O)OC1CC(=O)C(C(C)=O)=C(O)C21C` (stereo not given): the Inhibition in the assay on Staphylococcus aureus was 13.8%; with Acinetobacter baumannii, -11.04%; in the assay on Escherichia coli, 18.15%; in the assay with Klebsiella pneumoniae, 8.45%; in the assay with Candida albicans, 3.77%; with Cryptococcus neoformans it was -8.61%.
`O=C(O)c1nc2nc(Cl)c(Cl)nc2[nH]1`: the Inhibition is -9.71% in the assay with Staphylococcus aureus; 8.37% in the assay on Acinetobacter baumannii; 0.88% with Escherichia coli; 10.97% with Klebsiella pneumoniae; 3.92% with Candida albicans; -11.32% in the assay on Cryptococcus neoformans.
As for `CC1=CC(C)(C)N=C(S)N1c1cccc2cc(S(=O)(=O)O)ccc12`, the Inhibition with Staphylococcus aureus was -5.5%; in the assay with Acinetobacter baumannii, 9.59%; in the assay with Escherichia coli, -20.55%; in the assay on Klebsiella pneumoniae, 7.04%; in the assay on Candida albicans it was 8.59%; with Cryptococcus neoformans it was 39.69%.
Regarding `C=CCN=C(NC#N)SC`, the Inhibition was -6.06% in the assay on Staphylococcus aureus; -0.66% with Acinetobacter baumannii; -1.07% in the assay on Escherichia coli; 5.62% with Klebsiella pneumoniae; -0.02% in the assay with Candida albicans; 0.87% in the assay on Cryptococcus neoformans.
For the compound `Clc1ccc(Oc2nc3c(Cl)cccc3s2)cc1Cl`, the Inhibition in the assay on Staphylococcus aureus is 12.48%; with Acinetobacter baumannii, 12.9%; in the assay with Escherichia coli, 4.52%; in the assay with Klebsiella pneumoniae it was 1.06%; in the assay with Candida albicans, 1.36%; in the assay with Cryptococcus neoformans it was -15.72%.
For `NC(=O)Nc1n[nH]c(-c2ccccc2)n1`, the Inhibition in the assay on Staphylococcus aureus was -5.91%; with Acinetobacter baumannii, -11.11%; in the assay on Escherichia coli, -7.81%; in the assay on Klebsiella pneumoniae it was 2.72%; in the assay with Candida albicans, 1.88%; in the assay on Cryptococcus neoformans it was 1.04%.
For the compound `O=C(Nc1cccc([N+](=O)[O-])c1)c1cc2ccccc2cc1O`, the Inhibition was -1.88% with Staphylococcus aureus; -9.44% in the assay with Acinetobacter baumannii; 23.78% with Escherichia coli; 3.58% in the assay with Klebsiella pneumoniae; 12.7% in the assay with Candida albicans; -10.5% in the assay on Cryptococcus neoformans.
For the compound `CCN(CC)CCN1C(=O)c2cccc3cc(N)cc(c23)C1=O`, the Inhibition is -0.77% in the assay with Staphylococcus aureus; 7.97% in the assay on Acinetobacter baumannii; 10.46% with Escherichia coli; 12.53% in the assay on Klebsiella pneumoniae; -0.17% with Candida albicans; -5.58% in the assay with Cryptococcus neoformans.
On to `NC(=O)/C(=C\c1ccncc1)c1cccc2ccccc12`, for which the Inhibition in the assay on Staphylococcus aureus was 3.23%; in the assay with Acinetobacter baumannii, -18.71%; in the assay with Escherichia coli it was 6.96%; in the assay on Klebsiella pneumoniae, 13.72%; with Candida albicans, -4.11%; in the assay on Cryptococcus neoformans, -6.45%.
With `Cc1ccc(S(=O)(=O)CCOC(=O)CNC(=O)OCc2ccccc2)cc1`, the Inhibition was 0.28% in the assay on Staphylococcus aureus; 8.19% in the assay with Acinetobacter baumannii; 0.72% with Escherichia coli; 12.65% in the assay on Klebsiella pneumoniae; 2.97% in the assay on Candida albicans; -8.5% in the assay on Cryptococcus neoformans.
With `Cc1ccc(NC(=O)Nc2ccccc2C(N)=O)cc1`, the Inhibition in the assay with Staphylococcus aureus is -6.86%; in the assay with Acinetobacter baumannii, -15.18%; in the assay with Escherichia coli it was 6.22%; in the assay with Klebsiella pneumoniae, 4.47%; in the assay on Candida albicans it was 1.66%; in the assay with Cryptococcus neoformans, -13.76%.
With `CNc1ncnc2c1cnn2C1CCCCO1` (stereo not given), the Inhibition with Staphylococcus aureus is 3.48%; in the assay with Acinetobacter baumannii, -13.53%; in the assay with Escherichia coli, 9.64%; in the assay on Klebsiella pneumoniae it was 6.75%; in the assay on Candida albicans, -2.26%; in the assay with Cryptococcus neoformans, -11.76%.
`CN(C)/C=N/c1ccc(Cl)c(Cl)c1`: the Inhibition was 2.81% in the assay with Staphylococcus aureus; 14.75% in the assay on Acinetobacter baumannii; -10.37% in the assay with Escherichia coli; 19.84% in the assay on Klebsiella pneumoniae; 8.37% in the assay on Candida albicans; -5.94% with Cryptococcus neoformans.
As for `Nc1ccc(C(=O)Nc2cccc(N)c2)cc1`, the Inhibition with Staphylococcus aureus was 4.61%; in the assay with Acinetobacter baumannii it was -10.29%; with Escherichia coli, 5.56%; in the assay on Klebsiella pneumoniae, 4.23%; with Candida albicans it was 0.06%; with Cryptococcus neoformans it was -9.54%.
For the compound `NC1=NC(c2ccc(Cl)cc2)N(c2ccc(S(N)(=O)=O)cc2)C(N)=N1` (stereo not given), the Inhibition was -8.08% with Staphylococcus aureus; 15.66% in the assay with Acinetobacter baumannii; 1.13% in the assay with Escherichia coli; 8.28% with Klebsiella pneumoniae; -0.99% in the assay with Candida albicans; -3.51% in the assay on Cryptococcus neoformans.
